Bioassay records: PubChem BioAssay, National Center for Advancing Translational Sciences (NCATS)
Only some compounds are listed: those with a hit (about 19% of all), similar ones and a draw of the others.
ELG1 DNA repair – inhibitors of ELG1-dependent DNA repair in HEK293T cells; HEK293T ELG1-luciferase reporter, luminescence, 16 h; DNA damage induced by 5-fluorouridine; Potency, µM (top dose mostly 46.1 µM), without a hit: top-dose activity change, negative = inhibition, most hits filed as inhibitors; hit rate 2.3% among 330,000; AID 504467; further: potency means the concentration at half of the fitted maximal effect; nearly all actives have a fitted effect of over 55% in size
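HEK293T cells expressing luciferase-tagged ELG1 (2,000/well) received 5-Fluorouridine plus compound or DMSO for 16 hr at 37 °C. Luciferase was read by ONE-Glo luminescence after 30 min at room temperature.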
DT40 TDP1 CPT – DT40-hTDP1 cell growth loss with CPT; chicken DT40 Tdp1-/-;hTDP1 cells + 20 nM CPT, ATP luminescence, 48 h; Potency, µM (top dose mostly 46.2 µM), for inactives: at the top dose activity change, negative = growth inhibition, usual class: inhibitors; hit rate 12% among 420,000; further: potency means the concentration at half of the fitted maximal effect; nearly all actives have a fitted effect of over 55% in size
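Chicken DT40 Tdp1-/- cells complemented with human TDP1, 400 cells/well, exposed to compounds plus 20 nM camptothecin for at least 48 h at 37 C; viability read as ATP content by CellTiter-Glo luminescence.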
HT1080-NT tox – kills 2HG-producing HT-1080-NT fibrosarcoma cells | hit rate 1.6% among 360,000 | Potency, µM (doses to about 46.1 µM), inactives show top-dose activity, negative = less viability, hits mostly cytotoxic | AID 686970 | HT-1080-NT fibrosarcoma viability, CellTiter-Glo ATP luminescence, 48 h;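 further: NT is the 2HG producing partner of a matched IDH1 knockdown line; potency means the concentration at half of the fitted maximal effect; 0% = DMSO-treated cells and -100% = media-only wells without cells; nearly all actives have a fitted effect of over 55% in size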
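Fibrosarcoma NT cells, 750 per well in 5% FBS RPMI, were exposed to compound for 48 hours. Viability: CellTiter-Glo luminescence.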
TDP1 cell noCPT – qHTS for Inhibitors of human tyrosyl-DNA phosphodiesterase 1 (TDP1): qHTS in cells in absence of CPT | DT40 Tdp1-/- hTDP1 cells, no CPT, ATP luminescence, 48 h | Potency, µM (series often up to 46.2 µM), for inactives: at the top dose activity change, negative = growth inhibition, usual class: inhibitors | hit rate 15% among 420,000; further: potency means the concentration at half of the fitted maximal effect; nearly all actives have a fitted effect of over 55% in size
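Stably hTDP1-transfected Tdp1-null chicken DT40 cells were treated with library compounds minus camptothecin and grown for at least 48 hr at 37 °C, after which cellular ATP was quantified by luminescence.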
IL1B secr inh – blocks inflammasome-driven IL-1 beta release | THP-1 LPS/ATP IL-1B secretion, AlphaLISA, 16 h; stronger effect = lower value | activity change, % at 57.5 µM | hit rate 4.7% among 360,000 | AID 743279; in the data active means activity change below about -50%; inconclusive means mostly about -30% to -49%
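Secreted IL-1B measured by AlphaLISA bead assay after 16 h compound exposure of THP-1 cells; compounds (final up to 57.5 uM) added 1 h before LPS (250 ng/mL) and ATP (1.25 mM) stimulation; lower signal means less secretion.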
HT1080 IDH1KD tx – HT-1080 IDH1 knockdown cell toxicity (counter line). AID 686971. Potency, µM (top dose mostly 46.1 µM), for the others: top-dose activity, negative = toxicity, most hits filed as cytotoxic. HT-1080 IDH1 knockdown viability, ATP luminescence, 48 h. hit rate 2% among 360,000;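 further: potency means the concentration at half of the fitted maximal effect; 0% = DMSO wells and -100% = cell-free medium wells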
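Luminescent ATP read-out (CellTiter-Glo, 10 min at room temperature) after 48 h compound exposure at 37 °C gave viability of IDH1-knockdown HT-1080 cells. Activity was normalised to DMSO and cell-free wells, then fitted as concentration-response curves.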
Numbers without * were called inactive; i = inactive; ? = inconclusive; nt = no result given; [ ] = dose if it differs, or a comment. Unless noted, the call rests on the fitted dose curve; in most records, active means well fitted curve in the direction sought with a large enough effect; inconclusive means small, poorly fitted or top-dose-only effect, or another doubt; inactive means no such curve, though single readings can be large; an effect the other way counts as inactive or inconclusive. Unless noted, on the % scale 0 is the no-effect control and ±100 the full control effect.

SMILES | ELG1 DNA repair | DT40 TDP1 CPT | HT1080-NT tox | TDP1 cell noCPT | IL1B secr inh | HT1080 IDH1KD tx
CCOC(=O)N1CCN(c2c(NCc3ccc(F)cc3)c(=O)c2=O)CC1 | ? | 4.1µM* | 5.2µM* | 3.3µM* | 42 | 5.2µM*
O=C(N/N=C/c1ccncc1)c1ccc2c(c1)OCO2 | ? | 1% | -1% | -21% | -3 | -6%
CN(CC(=O)Nc1cccc(S(=O)(=O)N2CCCC2)c1)Cc1ccccc1 | 0% | -25% | 24% | ? | -4 | 0%
CCOc1ccc2nc(N3CCC(C(=O)Nc4ccccc4CC)CC3)sc2c1 | nt | ? | nt | 23µM* | nt | nt
O=C(Nc1ccc(S(=O)(=O)N2CCOCC2)cc1)c1cccc([N+](=O)[O-])c1 | ? | ? | -11% | -14% | -4 | -9%
Cc1ccc(Nc2nc(OC(C(F)(F)F)C(F)(F)F)nc(N3CCOCC3)n2)cc1 | ? | ? | -1% | 15µM* | -80* | -4%
O=C(NCCCCc1ccccc1)c1cccc([N+](=O)[O-])c1 | -26% | 18µM* | 19% | 16µM* | -5 | 0%
COc1ccc(CNC(=O)/C=C/[C@H]2O[C@@H](n3cc(C)c(=O)[nH]c3=O)C[C@@H]2O)cc1 | nt | 0% | 21% | 1% | -21 | 18%
Cc1cccc(C)c1OC(=O)CSc1nnc(CNC(=O)c2ccccc2)o1 | nt | -8% | nt | -10% | nt | nt
COc1cc(CC(=O)NC(c2ccccc2)c2ccccc2)cc(OC)c1OC | 1% | 15µM* | 3% | 13µM* | 28 | 11%
COc1ccccc1-c1nnc(SCc2ccccn2)n1C | -7% | 9% | 9% | 8% | -11 | 2%
Cc1nn(C)c(C)c1S(=O)(=O)N1CCC(C(=O)NCCC2=CCCCC2)CC1 | -11% | 18µM* | -7% | ? | 36 | 1%
Cc1ccccc1CNC(=O)Cn1c(=O)c2cccn2c2cccnc21 | nt | -2% | nt | ? | nt | nt
O=C1NC(Cc2ccccc2)C(=O)N1Cc1ccccc1 (stereo unspecified) | nt | 4% | 9% | -18% | -7 | 10%
CCNC(=S)NC1CC2CCCC(C1)N2Cc1ccco1 (stereo unspecified) | -5% | 6% | 0% | -6% | 10 | 16%
O=C(Cc1ccc(S(=O)(=O)N2CCOCC2)s1)Nc1cc(Cl)ccc1Cl | ? | 4% | -7% | -15% | -57* | -13%
COc1ccc(C(=O)OCC(=O)N2CCN(C(=O)c3ccco3)CC2)cc1OC | 3% | 22% | 12% | -2% | -7 | 13%
COc1cccc(C(=O)NC(=S)Nc2ccccc2N2CCCC2)c1 | -14% | 23µM* | -13% | ? | 2 | -1%
CCc1ccc2c(c1)c(=O)c(S(=O)(=O)c1ccc(F)cc1)cn2CC(=O)Nc1ccc(C)cc1C | nt | ? | nt | 6.5µM* | nt | nt
OC(c1cccc(Cl)c1)c1nc(-c2csc3ccccc23)cs1 (stereo unspecified) | nt | 15µM* | ? | ? | 13 | ?
COC(=O)Nc1ccc(=O)n(Cc2c(Cl)cccc2Cl)c1 | 12% | -4% | -19% | -24% | 1 | -1%
CCCCn1c(O)c2n(c1=O)Cc1ccccc1N=C2c1ccccc1 | nt | ? | 0% | ? | 3 | 0%
O=C(c1cc(S(=O)(=O)N2CCOCC2)ccc1F)N(CCc1ccccc1)Cc1ccccc1 | -18% | ? | -8% | 23µM* | ? | -2%
COC(=O)C(C(=O)Nc1nc2ccccc2s1)C1CCCC1 (stereo unspecified) | -8% | -7% | 4% | -9% | 23 | 8%
N=c1c(C(=O)NCCN2CCOCC2)cc2c(=O)n3ccccc3nc2n1CCc1ccccc1 | 7% | ? | 21% | 23µM* | 2 | 12%
SMILES | ELG1 DNA repair | DT40 TDP1 CPT | HT1080-NT tox | TDP1 cell noCPT | IL1B secr inh | HT1080 IDH1KD tx
CCOc1ccc2oc(=O)cc(CN3CCN(C(=O)c4ccc(OC)c(OC)c4)CC3)c2c1 | nt | -19% | nt | ? | nt | nt
CCc1cccc(N2C(=O)CS(=O)(=O)C23C(=O)N(Cc2ccc(F)cc2)c2ccc(C)cc23)c1 (stereo unspecified) | nt | ? | nt | 23µM* | nt | nt
CSc1nc(N)n2nc(-c3ccc(Cl)cc3)cc2n1 | ? | 4% | ? | -25% | 4 | -28%
COc1ccccc1/C=C\C(=O)NCC(=O)N/N=C/c1cccc(OC)c1O | -6% | 7.3µM* | ? | 7.3µM* | 183 | 15µM*
O=C(NCc1ccco1)C12CN(Cc3ccccc3)CC1C(c1cccc([N+](=O)[O-])c1)=NO2 (stereo unspecified) | -23% | ? | -2% | 18µM* | -25 | -5%
Cc1ccc(NC(=O)CCCC2CCCCC2)c(O)c1 | ? | -20% | ? | -24% | 13 | -5%
COc1cc(NC(=O)c2cc3ccccc3cc2OC)ccc1NC(=O)c1cccs1 | 15µM* | 23µM* | -30% | 13µM* | -69* | -16%
COc1ccc(C(C(=O)NC2CCCC2)N(CC2CCCO2)C(=O)Cc2cccs2)cc1OC (stereo unspecified) | 4% | 5% | -8% | 8% | 3 | 1%
CC1=C(C(=O)Nc2ccccc2)C(c2ccccn2)n2nc(SCc3ccccc3)nc2N1 (stereo unspecified) | nt | 5.2µM* | nt | ? | nt | nt
CN(Cc1cccc(C(F)(F)F)c1)C(=O)C1CCC(=O)N(CC2CCCCC2)C1 (stereo unspecified) | -2% | ? | -3% | 16µM* | -16 | 0%
CC(=O)c1ccc(F)c(-c2cc(C)cc3c2OC(CNC(=O)Cn2nc(C)nc2C)C3)c1 (stereo unspecified) | nt | -8%[9.04 µM] | nt | -15% | nt | nt
CCS(=O)(=O)Nc1cc(-c2cn3ccc(C)cc3n2)ccc1C | nt | ? | nt | 21µM* | nt | nt
O=S(=O)(NCCc1csc(-c2cccnc2)n1)c1ccc(F)cc1 | -3% | 3% | 0% | -11% | 16 | 13%
CCOCc1c(C(=O)NC2=Nc3ccccc3NC(CC)=C2C(=O)OCC)oc2ccccc12 | 8.2µM* | 23µM* | ? | 16µM* | -10 | ?
Cc1cc2c(n1-c1ccc(C(=O)NCc3ccc(OC(C)C)cc3)cc1)CCCC2 | nt | 26µM* | nt | 16µM* | nt | nt
CCOCCn1c(SCc2ccccc2)nc2c1c(=O)[nH]c(=O)n2C | 3% | -24% | 0% | -18% | 20 | -9%
O=C(CN1C(=O)c2cccc3cccc1c23)Nc1ccccc1Br | nt | -11% | nt | -12% | nt | nt
CCc1ccc(CNC(=O)c2c(C)oc3ncnc(N4CCOCC4)c23)cc1 | nt | 13µM* | nt | ? | nt | nt
c1ccc(COc2cccc(-c3cc4nc(NCc5ccc6c(c5)OCO6)ccn4n3)c2)cc1 | nt | ? | -16% | ? | -28 | -24%
